Consider 89 compounds from PubChem BioAssay AID504329 (Southern Research Specialized Biocontainment Screening …, 2011).

Out of some 340,000 compounds screened, about 1,000 (0.29%) were called active. No stated cut-off is given here; in the data, inconclusive means inhibition above about 27% without an active follow-up result; inactive means below that. Not all results are given here. Measured potencies and affinities stand elsewhere.

The inhibition is the drop in the measured response relative to a control, in per cent.

A short description of the assay: NS1A inhibition, H1N1 influenza, cell based functional assay (AID 504329). As to conditions: percent inhibition, at 12.5 µM, active compounds read high.
In the case of `COc1ccc(C(C)(C)C)cc1NC(=O)COC(=O)CSCc1c(C)noc1C`, the inhibition is 12.6% (inactive).
As for `COC(=O)C1=C(C(=O)OC)SC(=C2C(=S)C(C)(C)N(C(=O)CC(C)C)c3ccccc32)S1`, the inhibition is 18.9% (inactive).
As for `COC(=O)C1=C(C(=O)OC)SC(=C2C(=S)C(C)(C)N(C(=O)C(C)C)c3ccccc32)S1`, the inhibition is 26.5% (inactive).
As for `CC(=O)C1=C(C)N(Cc2ccccc2)C(=O)N[C@H]1c1cccc(F)c1`, the inhibition was -6.27% (inactive).
On to `CC(C)=C(NC(=O)c1ccccc1)C(=O)Nc1ccc(C(=O)O)cc1`, for which the inhibition was -12.3% (inactive).
On to `O=C1C(=O)c2c(ccc3ccccc23)-c2ccccc21`, for which the inhibition was 0.1% (inactive).
For the compound `O=C1C=C(O)c2cccc(O)c2C1=O`, the inhibition is 3.19% (inactive).
With `CC(=O)c1ccc(S(=O)(=O)N(CCCO)Cc2cc3cc4c(cc3[nH]c2=O)OCCO4)cc1`, the inhibition was -6.83% (inactive).
To `COCCNC(=S)Nc1ccc2nc(N3CCN(C)CC3)cc(C)c2c1` belongs 8.16% (inactive); to `O=C(CNS(=O)(=O)c1ccccc1)Nc1ccccc1Br`, -10.4% (inactive).
For `Cc1c(NC(=S)N/N=C/c2ccc(O)cc2)c(=O)n(-c2ccccc2)n1C`, the inhibition is -9.33% (inactive).
Consider `Cc1c(NC(=S)N/N=C/c2cc([N+](=O)[O-])ccc2O)c(=O)n(-c2ccccc2)n1C`, for which the inhibition was 2.17% (inactive).
As to `Cc1c(NC(=S)N/N=C/c2ccc(Br)cc2)c(=O)n(-c2ccccc2)n1C`, the inhibition was 0.4% (inactive).
`Cc1c(NC(=S)N/N=C/C=C/c2ccc([N+](=O)[O-])cc2)c(=O)n(-c2ccccc2)n1C`: the inhibition is 1.25% (inactive).
In the case of `CCCOc1ccc(/C=N/NC(=O)CSCc2ccc([N+](=O)[O-])cc2)cc1OCC`, the inhibition was -9.68% (inactive).
Regarding `CC(C)CN(C(=O)C1CCCO1)C1CCS(=O)(=O)C1` (centres undefined), the inhibition is -6.34% (inactive).
With `O=C(Oc1coc(CSc2ncccn2)cc1=O)c1cccs1`, the inhibition is -4.51% (inactive).
In the case of `COC(=O)C1=C(CSc2nccn2C)NC(=O)NC1c1cc(C)ccc1C` (centres undefined), the inhibition was 1.93% (inactive).
Turning to `Cc1c(OC(C)C(=O)NCc2ccccn2)ccc2c3c(c(=O)oc12)CCCC3` (centres undefined), the inhibition is -4.86% (inactive).
On to `C=CCOc1ccc(/C=N/NC(=O)CC(=O)NC2CCCCC2)cc1`, for which the inhibition is 6.03% (inactive).
Next, `CC1(C(=O)Nc2nc3ccc(S(C)(=O)=O)cc3s2)CC1(Cl)Cl` (centres undefined): 5.4% (inactive); `O=C(O)c1ccc(N=N/C(=N\Nc2ccc(C(=O)O)cc2)c2ccccc2)cc1`: 15.3% (inactive).
In the case of `O=C(O)c1cccc(NN=C2c3ccccc3-c3ccccc32)c1`, the inhibition was 10.1% (inactive).
For `CC(=O)c1cccc(NC(=O)CN2C(=O)NC(C)(c3ccc4c(c3)OCCCO4)C2=O)c1` (centres undefined), the inhibition was 2.48% (inactive).
Consider `COc1ccccc1CNC(=O)Cn1cc([N+](=O)[O-])ccc1=O`, for which the inhibition is -14% (inactive).
Turning to `Cc1cccnc1Nc1nc(-c2ccccc2)cs1`, the inhibition was -4.02% (inactive).
On to `c1ccc(Nc2nc(-c3ccccn3)cs2)cc1`, for which the inhibition is 8.8% (inactive).
Next, `Cc1cccc(Nc2nc(-c3cccs3)cs2)n1`: 8.74% (inactive); `Cc1cccnc1Nc1nc(-c2ccc(O)cc2)cs1`: 5.7% (inactive).
Turning to `CCCc1nnc(NC(=O)CCC(=O)N2CCN(CCOC(c3ccccc3)c3ccccc3)CC2)s1`, the inhibition is 0.42% (inactive).
Take `O=CNCC(=O)NC1CCCCCC1`: the inhibition is -2.65% (inactive).
To `Cc1ccc(OCC(=O)N/N=C/c2cccnc2)cc1C` belongs -11% (inactive).
As for `O=C1NC(=O)C(CC(=O)N(c2ccccc2)C2(C(=O)NC3CCCC3)CCCCC2)N1` (centres undefined), the inhibition is -0.63% (inactive).
Turning to `CC(Oc1ccc(Cl)cc1Cl)C(=O)Nc1ccc(N2CCN(C)CC2)cc1` (centres undefined), the inhibition was 9.83% (inactive).
With `CCN1CCN(C2=C(NS(=O)(=O)c3ccccc3)C(=O)c3ccccc3C2=O)CC1`, the inhibition was -3.88% (inactive).
Take `Cc1ccc(S(=O)(=O)NCC(=O)N2CCN(c3ccccc3F)CC2)cc1`: the inhibition is 11.9% (inactive).
`CCOC(=O)N1CCN(C2=C(NS(=O)(=O)c3ccccc3)C(=O)c3ccccc3C2=O)CC1`: the inhibition was 18.6% (inactive).
Turning to `Cc1ccc(S(=O)(=O)CC(=O)N2CCN(c3ccccc3F)CC2)cc1`, the inhibition is 2.84% (inactive).
On to `CC(=O)Nc1ccc(S(=O)(=O)NC2=C(N3CCN(Cc4ccccc4)CC3)C(=O)c3ccccc3C2=O)cc1`, for which the inhibition was 12.6% (inactive).
As to `CCN1CCN(C2=C(NS(=O)(=O)c3ccc(C)cc3)C(=O)c3ccccc3C2=O)CC1`, the inhibition was 10.6% (inactive).
As to `CCOC(=O)N1CCN(C2=C(NS(=O)(=O)c3ccc(NC(C)=O)cc3)C(=O)c3ccccc3C2=O)CC1`, the inhibition was 12.4% (inactive).
On to `Cc1ccc(S(=O)(=O)Nc2nc3ccccc3nc2N2CCN(c3ccccc3F)CC2)cc1`, for which the inhibition was -0.57% (inactive).
As for `CC(C)(C)NC(=O)C12CC3CC(CC(Cl)(C3)C1)C2`, the inhibition was 1.34% (inactive).
Regarding `O=C(COC(=O)c1ccc(Br)c(S(=O)(=O)N2CCOCC2)c1)NC1CC1`, the inhibition is -5.17% (inactive).
To `CCOC(=O)c1cc(S(=O)(=O)NC2CCC(C)CC2)cn1C` (centres undefined) belongs -6.39% (inactive); to `CCCOc1ccc(NC(=O)C(=O)NCCCn2ccnc2)cc1`, -6.26% (inactive); to `Cc1cccc(Oc2cnn(C(C)(C)C)c(=O)c2Cl)c1`, -1.49% (inactive).
To `CCOC(=O)c1c(C)nc2c(c1-c1ccccc1)C(=O)c1ccccc1-2` belongs -17.6% (inactive); to `O=C(O)CCCNc1cc(N2CCN(C(=O)c3ccco3)CC2)c2noc3c2c1C(=O)c1ccccc1-3`, 25.1% (inactive).
For the compound `CN1CCN(c2ccc(Cl)cc2NC(=O)CC2OC(=O)c3ccccc32)CC1` (centres undefined), the inhibition is -6.08% (inactive).
With `CCOC(=O)N1CCN(c2ccccc2O)CC1`, the inhibition was -11.3% (inactive).
On to `CCOC(=O)c1c(C)oc2c1C(=O)c1ccccc1C2=O`, for which the inhibition was 15.3% (inactive).
Next, `CCOC(=O)N1CCN(c2cc(NCCO)c([N+](=O)[O-])c3nonc23)CC1`: -0.42% (inactive).
For `O=C1c2ccccc2-c2c1cccc2C(=O)N1CCN(C(=O)c2ccco2)CC1`, the inhibition is 0.55% (inactive).
For the compound `CC(=O)OCCNc1cc(Sc2nc3ccccc3[nH]2)c2nonc2c1[N+](=O)[O-]`, the inhibition is -9.31% (inactive).
As for `CCOC(=O)CC(=O)CSc1nc(C)nc2c1oc1ccccc12`, the inhibition is 2.82% (inactive).
With `O=C(NCCCN1CCOCC1)C(=O)NCC1OCCCN1S(=O)(=O)c1cc(F)ccc1F` (centres undefined), the inhibition was -1.53% (inactive).
With `COC(=O)c1cc(C)sc1NC(=S)N1CCN(CCc2ccccc2)CC1`, the inhibition was 4.17% (inactive).
As for `CCN1CCN(c2ccc(NC(=O)c3ccc4c(c3)OCCO4)cc2C)CC1`, the inhibition was -4.06% (inactive).
`COc1cccc(CCc2nc3ccccc3c(=O)n2N)c1`: the inhibition is -4.28% (inactive).
For the compound `COc1ccc(S(=O)(=O)n2nc(-c3ccc(Cl)cc3)cc2N)cc1`, the inhibition was 2.77% (inactive).
In the case of `CCN(CC(=O)Nc1c(F)cccc1F)C(=O)c1cc([N+](=O)[O-])ccc1N1CCOCC1`, the inhibition was -7.79% (inactive).
For the compound `Cc1cc(C)nc(NS(=O)(=O)c2ccc(NC(=S)NC(=O)C3CCCC3)cc2)n1`, the inhibition was -7.03% (inactive).
`COC(=O)c1ccccc1NC(=O)N1CCN(c2ccc(OC)cc2)CC1`: the inhibition was 12% (inactive).
In the case of `COc1cc(-c2cc(C(=O)OCC(=O)NC3CC3)c3ccccc3n2)cc(OC)c1OC`, the inhibition is -4.4% (inactive).
On to `COc1ccc(C(=O)Nc2cnn(Cc3c(F)cccc3Cl)c2)cc1OC`, for which the inhibition is -4.35% (inactive).
`O=C(N[C@H]1CP(=O)(Oc2ccccc2)O[C@H](COCc2ccccc2)[C@H]1O)C(Cl)(Cl)Cl` (some centres undefined): the inhibition was -20.9% (inactive).
For `CCOC(=O)c1cnc2ccc(C)cc2c1NCCN1CCOCC1`, the inhibition is -11.3% (inactive).
Take `CCOC(=O)c1ccc2ncc(C(=O)OCC)c(Nc3ccc(N4CCOCC4)cc3)c2c1`: the inhibition is 28.6% (inactive).
In the case of `O=c1[nH]c(=S)[nH]cc1Oc1ccccc1`, the inhibition is -0.47% (inactive).
With `CC(=O)N1c2ccc(S(=O)(=O)N3CCCC(C(=O)Nc4ccc(F)cc4)C3)cc2CC1C` (centres undefined), the inhibition is 1.22% (inactive).
Turning to `CC1CCN(C2CCN(S(=O)(=O)c3ccc(F)cc3)CC2)CC1`, the inhibition is -14.4% (inactive).
As to `Cc1n[nH]c(=S)n(/N=C/c2cccs2)c1=O`, the inhibition is -10.9% (inactive).
Turning to `CNCC(=O)Nc1c(C)n[nH]c1C`, the inhibition was -3.79% (inactive).
For the compound `Cc1nn2c(=S)[nH]nc2[nH]c1=O`, the inhibition is 5.07% (inactive).
With `COc1ccccc1OCC(=O)Nn1c(=S)[nH]c2ncccc2c1=O`, the inhibition is -1.5% (inactive).
As to `COc1cc(C)ccc1OCC(=O)NC1CCCCCC1`, the inhibition was -0.58% (inactive).
To `CCC(C)NC(=O)COCc1cc(-c2ccc3c(c2)OCO3)on1` (centres undefined) belongs -7.2% (inactive); to `COc1ccc(-c2sc3cc4c(cc3c2-c2ccc3c(c2)OCCO3)OCO4)cc1`, -11.4% (inactive); to `ClCC1CSC(=NC23CC4CC(CC(C4)C2)C3)O1` (centres undefined), -6.27% (inactive).
With `C1=CC2=NC34CCCCC3CC3=C(CCCC3)N4C2=CC1=NC1CCCCC1` (centres undefined), the inhibition is 4.56% (inactive).
Next, `N#CC(C#N)=c1ccc2c(c1)N1C(c3ccccc3)=CC(c3ccccc3)C3CCCCC31N=2` (centres undefined): -4.24% (inactive).
Turning to `C=CCN(c1ccccc1)S(=O)(=O)c1cccc(C(=O)NCC(c2ccc(OC)cc2)N2CCCCC2)c1` (centres undefined), the inhibition is 3.3% (inactive).
`COc1ccc(C=NNc2ccc(S(=O)(=O)Nc3ccccc3C(=O)O)cc2[N+](=O)[O-])c(OC)c1`: the inhibition was 20.4% (inactive).
As to `COc1ccccc1NS(=O)(=O)c1ccc(N/N=C/c2c(C)nn(-c3ccccc3)c2N2CCCC2)c([N+](=O)[O-])c1`, the inhibition is 8.44% (inactive).
`CC(=O)Nc1ccc(C=NNc2ccc(S(=O)(=O)Nc3ccccc3C(=O)O)cc2[N+](=O)[O-])cc1`: the inhibition is 15.1% (inactive).
Take `Cc1ccc(NC(=S)NNc2ccc([N+](=O)[O-])cc2S(=O)(=O)Nc2ccccc2C(=O)O)cc1C`: the inhibition was 26.1% (inactive).
Take `COc1cc(C=NNc2ccc(S(=O)(=O)Nc3ccccc3C(=O)O)cc2[N+](=O)[O-])ccc1O`: the inhibition was 14.4% (inactive).
Next, `CSc1ccc(C=NNc2ccc(S(=O)(=O)Nc3ccccc3C(=O)O)cc2[N+](=O)[O-])cc1`: 3.57% (inactive).
